The source of these data is PubChem BioAssay.

Several values for one entry are separate records, joined by “and”; a condition that tells them apart may be missing. Equal values may be shown once. Activity calls are given as the source filed them. Unless noted, how the calls were made is not given here.

A short description of assay [1]: liver-stage malaria parasite growth inhibition, primary screen, cell-based, HepG2, luciferase luminescence, HepG2 viability (AID 624349; in the data active means parasite load remaining mostly below about 12%, no sharp cut-off; inactive means mostly above about 10%;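 further: 100% = mean of DMSO negative control wells on the same plate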). The conditions noted are these: P. berghei liver stage in HepG2, luciferase luminescence, concentration not given here; parasite load remaining: stronger effect = lower value; viability: measured here: HepG2 viability without parasites.
Assay [2] is described as follows: Cy5 fluorescence interference with SSB-bound oligo, artefact control for HCV NS3 helicase inhibitor project, biochemical, NIH Clinical Collection, E. coli SSB (AID 743268).
Assay [3] concerns Hepatitis C virus NS3 helicase. Put plainly: HCV NS3 helicase inhibitors, primary screen, biochemical, fluorescence polarization, NIH Clinical Collection (AID 743270). The conditions noted are these: NS3 helicase binding to Cy5-dT15 DNA, stronger effect = higher value, concentration not given here.
In assay [4] the target is Single-stranded DNA-binding protein (Escherichia coli (strain K12)) (UniProt P0AGE0). Put plainly: E. coli SSB displacement from DNA, counter-screen for HCV NS3 helicase inhibitor project, biochemical, fluorescence polarization, NIH Clinical Collection (AID 743271; in the data active means inhibition above about 28%). The conditions noted are these: stronger effect = higher value, concentration not given here.
The nature of assay [5]: fluorescence interference in NS3h assay format, artefact control for HCV NS3 helicase inhibitor project, biochemical, NIH Clinical Collection (AID 743272).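 Further: HCV NS3 helicase with a Cy5 labelled single stranded DNA probe.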 The conditions noted are these: fluorescence interference counterscreen, stronger effect = lower value.
The test system of assay [6] is Neuropilin-2 / VEGF-C interaction (human). Briefly: inhibitors of NRP2–VEGF-C binding, biochemical, microplate binding format, z-score (AID 743281). The conditions noted are these: microplate NRP2/VEGF-C binding assay; stronger effect = lower value.
Assay [7] in a line: modulation of C. elegans fzo-1 (AID 1259413).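 Further: fzo-1 mutant C. elegans worms in liquid wells.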 The conditions noted are these: C. elegans fzo-1 modulator screen, mean read-out; stronger effect = higher value.
Assay [8] is described as follows: sensitizers of A549 cells to miR-34 induction, primary screen, imaging, A549 dox-inducible miR-34, nuclei and caspase counts (AID 1347080;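 active means compounds whose cell count with miR-34 switched on is under 0.7 times the count with it off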). The conditions noted are these: A549 miR-34 inducible, Hoechst nuclei count, 48 h.
Assay [9] in a line: viability rescue of complex I mutant cybrids, primary screen, cell-based, galactose medium, ATP luminescence (AID 1645843;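 active means z-score of at least 1.8 in each of two replicates, scored against plate mean and spread of sample wells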;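 further: positive z means more ATP and so rescue of galactose-driven cybrid death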). The conditions noted are these: complex I mutant cybrid cells, 72 h, stronger effect = higher value.
Where [10] appears, read: stronger effect = lower value, cell number ratio, induced over uninduced.
The mark [11] stands for this setting: measured here: relative caspase fold change +Dox/-Dox.
Setting [12] is: measured here: total cells with miR-34 induction, stronger effect = lower value.
The mark [13] stands for this setting: measured here: total cells without miR-34 induction.

As to `COc1cc([C@@H]2c3cc4c(cc3[C@@H](O[C@@H]3O[C@@H]5CO[C@@H](C)O[C@H]5[C@H](O)[C@H]3O)[C@H]3COC(=O)[C@H]23)OCO4)cc(OC)c1O`, the parasite load remaining in assay [1] is 189% (inactive) and 77.5% (inactive) and 87.8% (inactive). In addition, the viability in [1] is 114% and 71.8% and 103%. Also, the fluorescence ratio in [2] is 1.02 (inactive); in assay [5], 1.01 (inactive). In addition, the inhibition in [3] is 0.66% (inactive); in assay [4], 2.76% (inactive). Further, the z-score was -1.12 (inactive) in assay [6] and -2.08 (inactive) in assay [9]. For the same molecule, the mean signal in assay [7] is 267 (inactive). For the same molecule, the fold change in [8] (setting [10]) was 0.888 (inactive) and 1.07 (inactive); in [8] (setting [11]), 1.6 and 0.504. In addition, the cell count in assay [8] (setting [12]) was 2840 and 3400; in assay [8] (setting [13]), 3200 and 3170.
For the molecule `CC(=O)N1CCN(c2ccc(OC[C@H]3CO[C@](Cn4ccnc4)(c4ccc(Cl)cc4Cl)O3)cc2)CC1`, the fluorescence ratio in assay [2] was 0.93 (inactive); in assay [5], 0.91 (inactive). For the same molecule, the figures for the inhibition in assay [3] and in assay [4] were 4.36% (inactive) and 13.8% (inactive), respectively. Moreover, the z-score in [6] was 0.168 (inactive); in assay [9], -1.2 (inactive) and -0.985 (inactive) and -1.05 (inactive). The mean signal in [7] is 283 (inactive).
For the molecule `CN1CCc2cc(Cl)c(O)cc2[C@@H](c2ccccc2)C1`, in assay [1], the parasite load remaining was 38.6% (inactive). Further, the viability in assay [1] came to 72.6%. The fluorescence ratio was 0.96 (inactive) in assay [2] and 1.01 (inactive) in assay [5]. Besides, the inhibition was -5.46% (inactive) in [3] and -6.69% (inactive) in [4]. Moreover, the z-score in assay [6] is -1.33 (inactive); in assay [9] it was -0.095 (inactive) and 0.675 (inactive). The mean signal in assay [7] was 255 (inactive). In addition, the fold change in assay [8] (setting [10]) is 0.95 (inactive) and 0.955 (inactive); in [8] (setting [11]), 1.25 and 1.04. The cell count in assay [8] (setting [12]) is 9640 and 8960; in assay [8] (setting [13]) it was 10100 and 9370.
Consider `COCC1=C(C(=O)OC(C)OC(=O)OC(C)C)N2C(=O)[C@@H](NC(=O)/C(=N\OC)c3csc(N)n3)[C@H]2SC1` (stereo not given in full), for which the outcome in assay [6] was inactive. Also, the mean signal in assay [7] was 270 (inactive).
As to `CCCCC[C@H](O)/C=C/[C@H]1[C@H](O)CC(=O)[C@@H]1CCCCCCC(=O)O`, the parasite load remaining in assay [1] was 87.1% (inactive) and 65% (inactive) and 24% (inactive). Moreover, in [1], the viability was 70.2% and 67.7% and 65.5%. Moreover, the results for the fluorescence ratio in [2] and in assay [5] were 0.87 (inactive) and 0.98 (inactive), respectively. For the same molecule, the figures for the inhibition in assay [3] and in [4] were -3.71% (inactive) and -0.39% (inactive), respectively. The z-score in [6] was -0.575 (inactive); in assay [9], 0.265 (inactive) and 0.315 (inactive). Moreover, in assay [7], the mean signal is 268 (inactive).
For the molecule `Cc1sc(N)c(C(=O)c2cccc(C(F)(F)F)c2)c1C`, in assay [1], the parasite load remaining was 28.2% (inactive). The viability in assay [1] turned out to be 69.8%. The fluorescence ratio in [2] was 0.94 (inactive); in [5], 0.97 (inactive). The figures for the inhibition in assay [3] and in [4] were -3.71% (inactive) and -1.97% (inactive), respectively. Also, the z-score in assay [6] is 0.715 (inactive); in [9], 1.27 (inactive) and 1.38 (inactive). Further, in [7], the mean signal was 276 (inactive). Further, the fold change in [8] (setting [10]) is 0.904 (inactive) and 0.931 (inactive); in [8] (setting [11]), 0.769 and 0.712. In addition, the cell count in [8] (setting [12]) was 8250 and 8560; in [8] (setting [13]) it was 9130 and 9190.
As to `CC(=O)OC1C([N+]2(C)CCCCC2)C[C@H]2C3CC[C@H]4C[C@H](OC(C)=O)C([N+]5(C)CCCCC5)CC4(C)[C@H]3CCC12C` (stereo not given in full), the parasite load remaining in [1] was 86.3% (inactive). Besides, the viability in [1] came out at 68.8%. Moreover, the fluorescence ratio was 0.94 (inactive) in assay [2] and 0.71 (active) in [5]. The inhibition in assay [3] was -0.4% (inactive); in [4] it was 11.4% (inactive). The molecule was classed as inactive in assay [6]. Further, the mean signal in assay [7] is 283 (inactive).
